According to PubChem BioAssay AID431 (Sanford-Burnham Center for Chemical Genomics, 2006):
Out of some 63,000 compounds screened, about 1,100 (1.7%) were called active.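 How the source made its calls: active means compounds whose percent cytotoxicity in the single-dose primary screen, scaled between solvent and toxic-drug controls, exceeds 50; inactive means the rest.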 The list comes from a sample in which actives are over-represented; it also holds similar structures and randomly drawn compounds. Measured potencies and affinities stand elsewhere.

Experiment: cytotoxicity in KRAS-transformed pancreatic duct cells, primary screen, cell-based, fluorescence, HTS (AID 431);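 further: 0% = DMSO solvent wells and 100% = doxorubicin-treated wells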
Conditions: HPDE-C7K KRASV12 cells, Alamar Blue viability, 48 h; at 10 µM; hits give high values

Compound	cytotoxicity
c1ccc(CNc2nc3ccccc3[nH]2)cc1	-13.8% (inactive)
Cc1cccc(-n2c(C)nc3c(cnn3-c3ccc(F)cc3)c2=O)c1	-11.2% (inactive)
O=C1NC(c2ccncc2)Nc2ccccc21 (configuration not stated)	-12.1% (inactive)
COc1ccc(C)cc1NC(=O)CN(c1ccccc1)S(C)(=O)=O	-2.4% (inactive)
CCCCOCCCNC(=O)COc1ccccc1	-4% (inactive)
CCOC(=O)CC(=O)CSC1=C(C#N)C(c2ccccc2OC)CC(=O)N1 (configuration not stated)	70.2% (active)
Nc1nc(NC(=O)c2ccco2)nn1-c1ccccc1	4.5% (inactive)
O=c1c2ccccc2nnn1CSc1nc2cc(Cl)ccc2c(=O)n1Cc1ccco1	6.2% (inactive)
Cn1cc(/C=N/n2cnc3sc4c(c3c2=O)CCCC4)c2ccccc21	7.8% (inactive)
Cc1cc2n(n1)C(c1ccc(N(C)C)cc1)Nc1ccccc1-2 (configuration not stated)	23.5% (inactive)
Cc1ccc(Nc2nc(N3CCOCC3)nc(N3CCOCC3)n2)cc1	10.2% (inactive)
CC(C)(C)C1CCc2nc(NC(=O)Cc3cn4ccsc4n3)sc2C1 (configuration not stated)	52.5% (active)
COc1ccccc1-c1nnc(SCC(=O)Nc2c(Cl)cccc2Cl)o1	-1% (inactive)
CCN(CC)c1ccc2c(c1)OC(N)=C(C#N)C2c1cccnc1 (configuration not stated)	70.8% (active)
COC(=O)C1C(=O)c2c([nH]c(C(=O)OCCOC(C)C)c2C)CC1C (configuration not stated)	-0.2% (inactive)
COC(=O)Cc1ccc(NC(=O)c2ccc(Br)o2)cc1	8.9% (inactive)

Compound	cytotoxicity
N#Cc1cc(Oc2cccc3cccnc23)c(-n2nnc3ccccc32)cc1C#N	74.9% (active)
O=C(O)Cc1nc2nc3c(c(=O)n2[nH]1)CCCC3	2% (inactive)
Cn1nc(-c2ccc(N3CCCCC3)c(NC(=O)c3ccco3)c2)c2ccccc2c1=O	57.8% (active)
O=c1cc(CN2CCN(c3ccc(F)cc3)CC2)nc2sccn12	-7.8% (inactive)
Cc1cc(C)nc(NS(=O)(=O)c2ccccc2)n1	16.4% (inactive)
Cc1nn(C)cc1C1C2=C(CC(C)(C)CC2=O)OC2=C1C(=O)CC(C)(C)C2	2.9% (inactive)
c1ccc(-c2oc3ncnc(NCCCN4CCOCC4)c3c2-c2ccccc2)cc1	59.8% (active)
COC(=O)/C(=C1/Oc2cc3c(cc2S1)OCO3)C(F)(F)F	-15.1% (inactive)
O=C(Nc1cnn(Cc2ccc(F)cc2)c1)c1cc2nc(-c3ccco3)cc(C(F)(F)F)n2n1	48.5% (inactive)
CCOC(=O)Oc1ccc2oc(=O)cc(C)c2c1	10.2% (inactive)
COc1ccc(C(=O)c2ccc(OC)c(OC)c2)cc1OC	-8.4% (inactive)
O=C(Cc1coc2ccc3ccccc3c12)N1CCN(c2ncccn2)CC1	0.6% (inactive)
Cc1cc(NC(=O)COc2ccc(N(C)S(=O)(=O)c3ccccc3)cc2)no1	-0.8% (inactive)
COc1cc2c(cc1OC)C(C)N(C(=O)Cn1ncc3c1-c1ccccc1OC3)CC2 (configuration not stated)	-1.4% (inactive)
CCOC(=O)Nc1cc(=O)c2ccccc2o1	38.2% (inactive)
CCOC(=O)C1CCCN(c2nc3ccccc3nc2C(C#N)C(=O)OCCOC)C1 (configuration not stated)	53.1% (active)
